ChEMBL document CHEMBL1961873, “Compounds: GSK PKIS; Assays: Nanosyn kinase panel” (2012)
“And” between values parts separate entries of the source, which are not always exact repeats. Identical values can stand only once.

Tests used:
[1] = target: Sphingosine kinase 1 (Homo sapiens) (UniProt Q9NYA1); details: at 1 µM;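 note: mean SPHK1 inhibition value reported from the GSK PKIS kinase panel screen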
[2] = target: T1, Sphingosine kinase 2 (Homo sapiens) (UniProt Q9NRA0); details: at 0.1 µM
T1 sequence (whole entry): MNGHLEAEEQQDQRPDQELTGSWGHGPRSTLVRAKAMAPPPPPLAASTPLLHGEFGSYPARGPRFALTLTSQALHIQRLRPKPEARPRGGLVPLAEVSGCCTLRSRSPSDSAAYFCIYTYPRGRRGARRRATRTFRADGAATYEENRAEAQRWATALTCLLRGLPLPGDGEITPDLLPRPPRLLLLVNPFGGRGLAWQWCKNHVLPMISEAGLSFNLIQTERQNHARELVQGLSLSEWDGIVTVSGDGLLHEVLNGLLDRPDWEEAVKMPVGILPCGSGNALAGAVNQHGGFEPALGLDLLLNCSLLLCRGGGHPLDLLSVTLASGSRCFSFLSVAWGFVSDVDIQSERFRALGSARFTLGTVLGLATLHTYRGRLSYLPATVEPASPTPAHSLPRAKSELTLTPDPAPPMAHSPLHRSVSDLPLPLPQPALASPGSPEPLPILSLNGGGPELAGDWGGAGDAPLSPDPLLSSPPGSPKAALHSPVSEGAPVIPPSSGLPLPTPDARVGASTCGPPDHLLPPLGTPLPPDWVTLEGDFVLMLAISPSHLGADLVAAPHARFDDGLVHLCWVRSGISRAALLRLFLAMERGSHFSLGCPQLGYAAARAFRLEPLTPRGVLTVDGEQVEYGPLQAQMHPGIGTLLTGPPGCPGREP

[3] = target: T1, Sphingosine kinase 2 (Homo sapiens); details: at 1 µM
[4] = target: Casein kinase II subunit alpha (Homo sapiens) (UniProt P68400); details: at 0.1 µM
Chain of Casein kinase II subunit alpha (Homo sapiens) (P68400 whole entry, looked up): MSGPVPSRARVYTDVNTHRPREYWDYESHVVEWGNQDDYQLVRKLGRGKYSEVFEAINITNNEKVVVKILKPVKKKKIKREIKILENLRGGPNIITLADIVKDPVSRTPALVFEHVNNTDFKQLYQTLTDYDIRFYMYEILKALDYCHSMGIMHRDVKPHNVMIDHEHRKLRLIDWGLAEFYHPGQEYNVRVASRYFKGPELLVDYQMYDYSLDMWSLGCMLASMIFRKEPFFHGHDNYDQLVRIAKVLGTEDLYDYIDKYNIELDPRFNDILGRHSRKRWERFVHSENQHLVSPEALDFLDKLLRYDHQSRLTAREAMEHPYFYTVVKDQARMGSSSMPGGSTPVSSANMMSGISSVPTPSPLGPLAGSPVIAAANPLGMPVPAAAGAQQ

[5] = target: Casein kinase II subunit alpha (Homo sapiens) (UniProt P68400); details: at 1 µM
[6] = target: T2, Inhibitor of nuclear factor kappa-B kinase subunit alpha (Homo sapiens) (UniProt O15111); details: at 0.1 µM
T2 sequence (whole entry): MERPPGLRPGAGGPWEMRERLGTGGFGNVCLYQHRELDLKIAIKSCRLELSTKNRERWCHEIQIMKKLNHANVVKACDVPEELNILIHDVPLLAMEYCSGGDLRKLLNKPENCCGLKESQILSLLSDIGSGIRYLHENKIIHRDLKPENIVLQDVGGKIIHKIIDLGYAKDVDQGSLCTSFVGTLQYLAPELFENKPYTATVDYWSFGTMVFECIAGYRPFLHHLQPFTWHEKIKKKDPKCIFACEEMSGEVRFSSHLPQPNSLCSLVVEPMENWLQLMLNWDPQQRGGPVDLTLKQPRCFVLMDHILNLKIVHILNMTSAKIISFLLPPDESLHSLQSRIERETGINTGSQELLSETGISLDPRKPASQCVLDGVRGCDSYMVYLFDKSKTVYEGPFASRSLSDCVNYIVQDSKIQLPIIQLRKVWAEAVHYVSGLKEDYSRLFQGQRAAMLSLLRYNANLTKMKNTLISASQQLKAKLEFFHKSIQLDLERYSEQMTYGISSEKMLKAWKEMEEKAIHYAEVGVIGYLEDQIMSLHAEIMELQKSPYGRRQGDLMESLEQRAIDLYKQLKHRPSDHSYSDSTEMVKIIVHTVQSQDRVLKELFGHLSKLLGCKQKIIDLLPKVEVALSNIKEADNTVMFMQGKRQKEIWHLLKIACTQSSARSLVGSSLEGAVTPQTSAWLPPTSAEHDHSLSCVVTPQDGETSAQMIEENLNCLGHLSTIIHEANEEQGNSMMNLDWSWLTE

[7] = target: T2, Inhibitor of nuclear factor kappa-B kinase subunit alpha (Homo sapiens); details: at 1 µM
[8] = target: T3, Inhibitor of nuclear factor kappa-B kinase subunit beta (Homo sapiens) (UniProt O14920); details: at 0.1 µM
T3 sequence (whole entry): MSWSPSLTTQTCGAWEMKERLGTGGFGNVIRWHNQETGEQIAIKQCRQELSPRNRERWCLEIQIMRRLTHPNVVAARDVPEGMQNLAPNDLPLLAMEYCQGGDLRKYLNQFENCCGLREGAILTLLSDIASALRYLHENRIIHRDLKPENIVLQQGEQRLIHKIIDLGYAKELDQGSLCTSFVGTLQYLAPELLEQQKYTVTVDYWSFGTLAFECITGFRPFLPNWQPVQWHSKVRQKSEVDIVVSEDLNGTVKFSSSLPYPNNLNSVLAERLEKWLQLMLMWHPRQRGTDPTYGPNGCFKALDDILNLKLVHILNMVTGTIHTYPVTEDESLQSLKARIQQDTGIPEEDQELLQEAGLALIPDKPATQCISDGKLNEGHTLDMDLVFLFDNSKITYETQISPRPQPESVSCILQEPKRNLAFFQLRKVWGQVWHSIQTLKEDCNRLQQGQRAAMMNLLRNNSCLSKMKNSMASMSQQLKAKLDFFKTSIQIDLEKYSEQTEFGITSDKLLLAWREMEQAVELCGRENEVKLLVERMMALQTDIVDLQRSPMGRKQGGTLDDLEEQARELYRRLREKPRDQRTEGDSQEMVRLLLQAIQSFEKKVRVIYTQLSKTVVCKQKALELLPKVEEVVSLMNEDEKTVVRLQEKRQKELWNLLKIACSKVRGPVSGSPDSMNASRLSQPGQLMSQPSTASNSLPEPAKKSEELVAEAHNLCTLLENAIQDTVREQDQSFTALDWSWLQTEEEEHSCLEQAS

[9] = target: T3, Inhibitor of nuclear factor kappa-B kinase subunit beta (Homo sapiens); details: at 1 µM
[10] = target: T4, Inhibitor of nuclear factor kappa-B kinase subunit epsilon (Homo sapiens) (UniProt Q14164); details: at 0.1 µM
T4 sequence (whole entry): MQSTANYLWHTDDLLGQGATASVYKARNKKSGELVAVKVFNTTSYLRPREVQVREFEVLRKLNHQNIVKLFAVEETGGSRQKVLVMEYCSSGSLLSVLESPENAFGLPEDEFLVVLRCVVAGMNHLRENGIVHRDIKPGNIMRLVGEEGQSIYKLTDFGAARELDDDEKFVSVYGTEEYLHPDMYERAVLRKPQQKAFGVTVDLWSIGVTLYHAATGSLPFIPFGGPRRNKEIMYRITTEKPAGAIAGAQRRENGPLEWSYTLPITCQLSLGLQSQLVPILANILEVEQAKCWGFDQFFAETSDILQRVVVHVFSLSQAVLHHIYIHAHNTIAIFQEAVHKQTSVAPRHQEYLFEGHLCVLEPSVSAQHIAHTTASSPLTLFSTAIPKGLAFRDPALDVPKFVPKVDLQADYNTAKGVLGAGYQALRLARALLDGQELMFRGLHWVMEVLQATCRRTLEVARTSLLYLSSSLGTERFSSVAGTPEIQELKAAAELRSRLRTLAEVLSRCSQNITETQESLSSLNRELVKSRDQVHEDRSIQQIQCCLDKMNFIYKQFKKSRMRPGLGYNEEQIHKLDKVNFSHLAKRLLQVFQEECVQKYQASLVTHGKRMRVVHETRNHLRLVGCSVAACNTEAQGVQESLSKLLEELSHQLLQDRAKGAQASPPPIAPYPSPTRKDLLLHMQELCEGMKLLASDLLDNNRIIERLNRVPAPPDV

[11] = target: T4, Inhibitor of nuclear factor kappa-B kinase subunit epsilon (Homo sapiens); details: at 1 µM
[12] = target: T5, Serine/threonine-protein kinase Nek1 (Homo sapiens) (UniProt Q96PY6); details: at 0.1 µM
T5 sequence (whole entry): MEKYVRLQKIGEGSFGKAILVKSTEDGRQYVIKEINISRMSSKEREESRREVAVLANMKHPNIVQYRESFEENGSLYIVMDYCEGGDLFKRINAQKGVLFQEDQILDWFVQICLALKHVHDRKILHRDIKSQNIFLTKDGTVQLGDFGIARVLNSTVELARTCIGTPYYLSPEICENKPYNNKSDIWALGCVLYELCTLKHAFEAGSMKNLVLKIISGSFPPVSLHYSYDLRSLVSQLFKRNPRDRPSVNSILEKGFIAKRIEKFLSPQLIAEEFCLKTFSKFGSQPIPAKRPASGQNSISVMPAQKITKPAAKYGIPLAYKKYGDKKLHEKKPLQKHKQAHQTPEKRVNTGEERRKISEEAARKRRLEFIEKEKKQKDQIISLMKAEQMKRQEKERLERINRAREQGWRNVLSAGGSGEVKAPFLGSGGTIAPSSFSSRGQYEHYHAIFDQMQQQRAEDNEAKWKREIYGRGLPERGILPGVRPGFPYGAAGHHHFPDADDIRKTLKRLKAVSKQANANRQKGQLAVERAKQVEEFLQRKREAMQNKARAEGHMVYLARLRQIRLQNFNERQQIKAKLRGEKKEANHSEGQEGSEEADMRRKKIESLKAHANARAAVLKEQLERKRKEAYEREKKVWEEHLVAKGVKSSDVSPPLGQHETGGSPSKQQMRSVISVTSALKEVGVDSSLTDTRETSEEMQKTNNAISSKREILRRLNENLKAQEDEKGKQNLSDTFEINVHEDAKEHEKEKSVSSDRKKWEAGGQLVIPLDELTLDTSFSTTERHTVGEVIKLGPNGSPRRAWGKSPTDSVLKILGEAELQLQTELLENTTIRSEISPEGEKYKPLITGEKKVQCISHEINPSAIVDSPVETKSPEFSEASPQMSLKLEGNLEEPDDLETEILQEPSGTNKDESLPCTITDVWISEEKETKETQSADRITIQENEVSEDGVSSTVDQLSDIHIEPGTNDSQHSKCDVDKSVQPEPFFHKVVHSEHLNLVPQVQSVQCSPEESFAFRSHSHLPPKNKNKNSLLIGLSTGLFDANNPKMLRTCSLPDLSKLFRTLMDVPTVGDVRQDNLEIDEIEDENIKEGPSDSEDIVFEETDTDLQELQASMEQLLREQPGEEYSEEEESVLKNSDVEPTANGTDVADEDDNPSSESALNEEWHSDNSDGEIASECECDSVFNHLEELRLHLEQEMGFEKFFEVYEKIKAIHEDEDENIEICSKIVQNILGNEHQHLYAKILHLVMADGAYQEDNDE

[13] = target: T5, Serine/threonine-protein kinase Nek1 (Homo sapiens); details: at 1 µM
[14] = target: T6, Serine/threonine-protein kinase Nek2 (Homo sapiens) (UniProt P51955); details: at 0.1 µM
T6 sequence (whole entry): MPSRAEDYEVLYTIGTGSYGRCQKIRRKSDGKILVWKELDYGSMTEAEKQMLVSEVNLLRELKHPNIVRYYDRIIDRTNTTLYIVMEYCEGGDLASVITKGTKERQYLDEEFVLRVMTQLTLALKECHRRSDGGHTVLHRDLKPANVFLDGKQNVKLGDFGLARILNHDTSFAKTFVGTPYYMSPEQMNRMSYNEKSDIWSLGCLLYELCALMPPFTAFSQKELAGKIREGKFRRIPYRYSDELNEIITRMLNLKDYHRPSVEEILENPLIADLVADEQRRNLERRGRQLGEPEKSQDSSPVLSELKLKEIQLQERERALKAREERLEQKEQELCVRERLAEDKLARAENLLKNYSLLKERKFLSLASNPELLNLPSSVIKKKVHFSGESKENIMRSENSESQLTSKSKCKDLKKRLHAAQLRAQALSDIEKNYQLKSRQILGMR

[15] = target: T6, Serine/threonine-protein kinase Nek2 (Homo sapiens); details: at 1 µM
[16] = target: Serine/threonine-protein kinase Nek6 (Homo sapiens) (UniProt Q9HC98); details: at 0.1 µM
Chain of Serine/threonine-protein kinase Nek6 (Homo sapiens) (Q9HC98 whole entry): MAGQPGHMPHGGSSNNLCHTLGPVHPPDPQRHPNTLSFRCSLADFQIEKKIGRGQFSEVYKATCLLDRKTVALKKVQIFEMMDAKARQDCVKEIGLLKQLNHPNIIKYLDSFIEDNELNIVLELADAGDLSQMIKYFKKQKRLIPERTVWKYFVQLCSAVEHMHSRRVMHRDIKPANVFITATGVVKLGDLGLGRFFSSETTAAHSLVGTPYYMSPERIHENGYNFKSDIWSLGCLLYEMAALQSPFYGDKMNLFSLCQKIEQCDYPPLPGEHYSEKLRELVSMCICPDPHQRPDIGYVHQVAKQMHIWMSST

[17] = target: Serine/threonine-protein kinase Nek6 (Homo sapiens) (UniProt Q9HC98); details: at 1 µM
[18] = target: Serine/threonine-protein kinase Nek7 (Homo sapiens) (UniProt Q8TDX7); details: at 0.1 µM
Chain of Serine/threonine-protein kinase Nek7 (Homo sapiens) (Q8TDX7 whole entry, looked up): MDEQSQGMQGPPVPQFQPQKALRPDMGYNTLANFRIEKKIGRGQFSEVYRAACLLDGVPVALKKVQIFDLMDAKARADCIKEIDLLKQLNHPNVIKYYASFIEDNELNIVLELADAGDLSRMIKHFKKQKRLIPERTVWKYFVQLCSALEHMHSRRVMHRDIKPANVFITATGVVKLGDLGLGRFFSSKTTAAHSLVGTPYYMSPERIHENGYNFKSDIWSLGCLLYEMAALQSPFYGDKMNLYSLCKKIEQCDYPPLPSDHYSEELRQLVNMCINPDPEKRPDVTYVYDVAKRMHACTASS

[19] = target: Serine/threonine-protein kinase Nek7 (Homo sapiens) (UniProt Q8TDX7); details: at 1 µM
[20] = target: T7, Serine/threonine-protein kinase Nek9 (Homo sapiens) (UniProt Q8TD19); details: at 0.1 µM;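 note: reported value is the mean percent inhibition of NEK9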
T7 sequence (whole entry): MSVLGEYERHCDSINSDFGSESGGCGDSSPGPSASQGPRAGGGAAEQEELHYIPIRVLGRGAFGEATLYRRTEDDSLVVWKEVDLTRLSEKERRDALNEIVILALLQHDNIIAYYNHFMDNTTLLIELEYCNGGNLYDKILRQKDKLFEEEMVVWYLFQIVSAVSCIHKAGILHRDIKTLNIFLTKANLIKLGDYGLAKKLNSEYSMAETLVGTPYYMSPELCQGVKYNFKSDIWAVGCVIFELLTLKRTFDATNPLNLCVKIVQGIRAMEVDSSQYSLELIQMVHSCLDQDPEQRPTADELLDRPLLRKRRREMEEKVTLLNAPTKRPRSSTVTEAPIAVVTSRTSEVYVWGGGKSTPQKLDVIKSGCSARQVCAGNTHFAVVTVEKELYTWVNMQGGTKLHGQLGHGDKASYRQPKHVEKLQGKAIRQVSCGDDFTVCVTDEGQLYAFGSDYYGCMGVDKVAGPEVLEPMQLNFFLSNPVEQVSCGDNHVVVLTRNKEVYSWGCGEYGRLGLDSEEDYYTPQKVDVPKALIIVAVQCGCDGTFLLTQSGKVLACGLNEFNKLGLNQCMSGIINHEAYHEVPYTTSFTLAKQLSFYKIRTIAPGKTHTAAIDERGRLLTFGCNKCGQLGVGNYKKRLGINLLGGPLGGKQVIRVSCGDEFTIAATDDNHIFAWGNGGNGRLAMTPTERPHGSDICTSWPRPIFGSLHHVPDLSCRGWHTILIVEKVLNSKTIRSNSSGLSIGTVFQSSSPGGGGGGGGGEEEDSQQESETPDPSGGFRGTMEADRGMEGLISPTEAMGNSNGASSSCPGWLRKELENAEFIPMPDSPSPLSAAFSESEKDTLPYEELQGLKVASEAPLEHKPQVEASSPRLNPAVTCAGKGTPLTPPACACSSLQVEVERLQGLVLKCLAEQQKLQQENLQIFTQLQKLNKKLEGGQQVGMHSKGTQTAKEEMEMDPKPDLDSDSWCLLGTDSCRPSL

Chain of Sphingosine kinase 1 (Homo sapiens) (Q9NYA1 whole entry): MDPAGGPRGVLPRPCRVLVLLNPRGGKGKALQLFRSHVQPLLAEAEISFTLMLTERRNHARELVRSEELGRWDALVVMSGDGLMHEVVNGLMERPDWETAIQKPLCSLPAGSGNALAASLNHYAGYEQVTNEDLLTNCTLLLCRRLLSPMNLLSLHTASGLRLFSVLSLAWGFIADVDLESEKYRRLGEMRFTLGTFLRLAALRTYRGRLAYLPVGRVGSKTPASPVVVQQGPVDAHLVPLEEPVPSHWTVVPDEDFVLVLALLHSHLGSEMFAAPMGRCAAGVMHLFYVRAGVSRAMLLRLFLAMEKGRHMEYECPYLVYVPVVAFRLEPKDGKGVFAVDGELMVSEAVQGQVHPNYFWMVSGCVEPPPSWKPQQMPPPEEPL

SMILES	inhibition [1]	inhibition [2]	inhibition [3]	inhibition [4]	inhibition [5]	inhibition [6]	inhibition [7]	inhibition [8]	inhibition [9]	inhibition [10]	inhibition [11]	inhibition [12]	inhibition [13]	inhibition [14]	inhibition [15]	inhibition [16]	inhibition [17]	inhibition [18]	inhibition [19]	inhibition [20]
N#Cc1ccc2c(-c3ccnc(NC4CC4)n3)c(-c3ccc(F)cc3)nn2c1	0.88%	-0.39%	0.05%	2.7%	1.8%	3.97%	-0.5%	2.19%	0.5%	1.8%	3.7%	0.87%	2.03%	2.22%	1.83%	1.63%	1.52%	1.73%	2.38%	3.27%
CN1CCN(Cc2ccc(-c3cc4ncnc(Nc5ccc(OCc6cccc(F)c6)c(Cl)c5)c4s3)o2)CC1	3.16% and -4.57%	0.42% and -0.46%	2.36% and -0.62%	12.7% and 7.35%	3.7% and 10.5%	4.53% and 11.4%	2.93% and 6.95%	2.82% and 5.97%	3.27% and 6.18%	3.75% and 4.88%	4.6% and 4.24%	1.24% and 3.95%	2.68% and 4.85%	3.46% and 4.63%	2.94% and 4.7%	-1.83% and 5.78%	0.03% and 5.91%	2.08% and 6.06%	5.67% and 4.39%	-2.04% and 6.24%
